Drawing on PubChem BioAssay (NCI), this text covers growth for seven compounds.

Test systems include 786-0 renal; MALME-3M melanoma; MDA-MB-231 breast; SF-268 CNS; SF-295 CNS; UACC-257 melanoma; U251 CNS; PC-3 prostate; UACC-62 melanoma; SK-MEL-2 melanoma; SN12C renal; UO-31 renal; TK-10 renal; ACHN renal; A498 renal; OVCAR-5 ovarian; OVCAR-3 ovarian; HS 578T breast; NCI/ADR-RES ovarian; BT-549 breast.
Common to all, as to assay: NCI-60 one-dose screen, 48 h (100 = growth as untreated, 0 = no growth, -100 = all killed)
Common to all, as to conditions: 10 µM

The panel holds about 83,000 compounds, 20% with a hit somewhere; the sample as a whole holds those more often.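 Results are percent growth after 48 hours of single-concentration exposure. 100 means growth as in untreated cells, lower positive values show inhibition; negative values down to -100 show cell death.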 Values without a mark were called inactive. Activity calls are given as the source filed them. The calls were made as follows: active = growth percent below 10; inactive = the rest.

With `O=C(c1ccc(F)cc1)C(c1c[nH]c2ccccc12)c1c[nH]c2ccccc12`, the growth in the test on 786-0 renal was 80.1%; in the test on MALME-3M melanoma, 69.5%; in the test with MDA-MB-231 breast, 58.8%; in the test with SF-268 CNS, 63%; in the test with SF-295 CNS, 105%; with UACC-257 melanoma it was 86.3%. Further, the growth is 74.8% with U251 CNS; 41% in the test with PC-3 prostate; 53.7% in the test with UACC-62 melanoma; 87.5% with SK-MEL-2 melanoma; 42.6% with SN12C renal; 43.8% with UO-31 renal. Further, the growth was 148% in the test with TK-10 renal; 39.4% in the test on ACHN renal; 98.3% in the test with A498 renal; 52.5% with OVCAR-5 ovarian; 46.9% in the test on OVCAR-3 ovarian; 86.1% in the test on HS 578T breast. Also, the figures for the growth in the test with NCI/ADR-RES ovarian and in the test with BT-549 breast were 54.7% and 71.4%, respectively.
For the compound `C#C[C@]1(O)CC[C@H]2[C@@H]3CC=C4c5sc(Nc6cc(C)cc(C)n6)nc5CC[C@]4(C)[C@H]3CC[C@@]21C`, the growth in the test with 786-0 renal is -52.2% (active); in the test with MALME-3M melanoma, -39.8% (active); in the test on MDA-MB-231 breast, -44.9% (active); with SF-268 CNS, 7.69% (active); in the test with SF-295 CNS, -75.3% (active); in the test on UACC-257 melanoma it was -49.4% (active). Moreover, the growth with U251 CNS was -58.9% (active); in the test with PC-3 prostate it was -4.36% (active); in the test with UACC-62 melanoma, -53.1% (active); in the test on SK-MEL-2 melanoma, -28.4% (active); in the test on SN12C renal it was -3.77% (active); in the test with UO-31 renal, -65.9% (active). In addition, the growth with TK-10 renal was 4.66% (active); with ACHN renal, 7.43% (active); in the test on A498 renal, -73.5% (active); in the test with OVCAR-5 ovarian it was -21.9% (active); in the test on OVCAR-3 ovarian, -3.49% (active); in the test on HS 578T breast, -20.5% (active). Further, the growth was 0.407% (active) in the test with NCI/ADR-RES ovarian and -50.4% (active) in the test with BT-549 breast.
On to `Cc1ccc(-c2nc(C#N)c(S(=O)(=O)N3CCN(S(C)(=O)=O)CC3)o2)cc1`, for which the growth was -76.2% (active) in the test with 786-0 renal; -76.8% (active) with MALME-3M melanoma; 77.6% in the test on MDA-MB-231 breast; 88.5% in the test on SF-268 CNS; 155% with SF-295 CNS; 57.7% in the test with UACC-257 melanoma. In addition, the growth was 78.7% with U251 CNS; 68.3% in the test on PC-3 prostate; 53.4% in the test on UACC-62 melanoma; 75.5% in the test with SK-MEL-2 melanoma; 78.1% with SN12C renal; 26.7% in the test on UO-31 renal. The growth with TK-10 renal was 97%; with ACHN renal, -97.9% (active); in the test on A498 renal, 132%; in the test on OVCAR-5 ovarian, 76.9%; with OVCAR-3 ovarian, -22% (active); with HS 578T breast it was 100%. The growth with NCI/ADR-RES ovarian was 57.6%; with BT-549 breast, 58%.
With `COc1cc(C2CC(c3ccccc3)=Nc3c(N)nc(N)nc3N2)ccc1Oc1nc(NCCO)nc(N2CCOCC2)n1` (stereo not given), the growth was 89.2% in the test with 786-0 renal; 93.3% in the test with MALME-3M melanoma; 97.1% in the test with MDA-MB-231 breast; 88.8% in the test on SF-268 CNS; 105% with SF-295 CNS; 101% in the test with UACC-257 melanoma. In addition, the growth in the test on U251 CNS is 98.1%; in the test on PC-3 prostate it was 101%; with UACC-62 melanoma it was 97.1%; with SK-MEL-2 melanoma, 99.7%; in the test with SN12C renal, 94.8%; in the test on UO-31 renal, 94.2%. Besides, the growth in the test with TK-10 renal is 110%; in the test with ACHN renal, 103%; in the test with A498 renal, 113%; in the test on OVCAR-5 ovarian, 107%; in the test with OVCAR-3 ovarian, 109%; in the test with HS 578T breast, 78.9%. For the same compound, the results for the growth in the test with NCI/ADR-RES ovarian and in the test on BT-549 breast were 109% and 92.6%, respectively.
As to `COc1ccc(C2OC[C@@]3(C)C4CC[C@]5(C)C(CC=C6C7CC(C)(C)CC[C@]7(C(=O)O)CC[C@]65C)[C@@]4(C)C[C@@H](O)[C@@H]3O2)cc1` (stereo not given in full), the growth is 94.8% in the test on 786-0 renal; 99.3% in the test on MALME-3M melanoma; 110% in the test on MDA-MB-231 breast; 88.8% with SF-268 CNS; 94.3% with SF-295 CNS; 96.3% in the test with UACC-257 melanoma. In addition, the growth was 50.7% in the test with U251 CNS; 49.2% with PC-3 prostate; 85.3% in the test on UACC-62 melanoma; 102% in the test on SK-MEL-2 melanoma; 82% in the test with SN12C renal; 57.9% in the test with UO-31 renal. The growth was 76% in the test with TK-10 renal; 56.8% in the test on ACHN renal; 102% with A498 renal; 108% with OVCAR-5 ovarian; 74.1% with OVCAR-3 ovarian; 85.3% with HS 578T breast. For the same compound, the growth is 87.1% with NCI/ADR-RES ovarian and 82.4% in the test on BT-549 breast.
Consider `CC1[C@H]2[C@H](C[C@H]3[C@@H]4CC=C5c6sc(Nc7cccc(Cl)n7)nc6CC[C@]5(C)[C@H]4CC[C@@]32C)O[C@]12CC[C@@H](C)CO2` (stereo not given in full), for which the growth in the test with 786-0 renal is 105%; with MALME-3M melanoma it was 117%; with MDA-MB-231 breast it was 82.4%; in the test with SF-268 CNS, 86.9%; in the test on SF-295 CNS it was 109%; in the test on UACC-257 melanoma it was 82%. Also, the growth with U251 CNS is 92.2%; in the test on PC-3 prostate it was 48%; with UACC-62 melanoma, 54.5%; in the test on SK-MEL-2 melanoma, 76.9%; in the test on SN12C renal, 94.5%; with UO-31 renal it was 85.4%. Moreover, the growth was 171% in the test with TK-10 renal; 96.4% in the test with ACHN renal; 92.6% with A498 renal; 113% in the test on OVCAR-5 ovarian; 93.7% in the test with OVCAR-3 ovarian; 106% with HS 578T breast. Also, the results for the growth in the test on NCI/ADR-RES ovarian and in the test on BT-549 breast were 94% and 83.5%, respectively.
For the compound `COc1cc(-c2nc3ccc(C)cc3[nH]2)ccc1OCc1nnc(-c2ccccc2Br)o1`, the growth was 31.4% with 786-0 renal; 66.8% in the test on MALME-3M melanoma; 69.7% in the test on MDA-MB-231 breast; 79.3% with SF-268 CNS; -0.44% (active) with SF-295 CNS; 78.3% with UACC-257 melanoma. The growth is 57.7% in the test on U251 CNS; 56.1% in the test on PC-3 prostate; 92% in the test with UACC-62 melanoma; 85.2% in the test on SK-MEL-2 melanoma; 76.1% in the test with SN12C renal; 61.8% in the test on UO-31 renal. Moreover, the growth in the test with TK-10 renal is 116%; in the test on ACHN renal, 76.6%; in the test with A498 renal it was 108%; in the test on OVCAR-5 ovarian, 77.5%; with OVCAR-3 ovarian, 75.7%; in the test with HS 578T breast, 62.2%. Besides, the growth with NCI/ADR-RES ovarian was 75%; with BT-549 breast it was 55.7%.
